About 83,000 compounds went through this panel and 20% of them were active in at least one assay; those are over-represented in the sample as a whole.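 In brief: 96-well plates, 48 h treatment, single concentration, percent growth endpoint.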 Calls of active or inactive are those of the source. Rule for the calls: active = growth percent below 10; inactive = the rest.
Key:
Assay in all cases: NCI-60 one-dose screen, 48 h (100 = growth as untreated, 0 = no growth, -100 = all killed)
Settings in all cases: 10 µM unless noted
T-47D breast = test system: T-47D breast
BT-549 breast = test system: BT-549 breast
MDA-MB-435 melanoma = test system: MDA-MB-435 melanoma
SW-620 colon = test system: SW-620 colon
MCF7 breast = test system: MCF7 breast
HCT-116 colon = test system: HCT-116 colon
HCC-2998 colon = test system: HCC-2998 colon
KM12 colon = test system: KM12 colon

Measured: growth

O=C1c2cc3c(cc2-c2c1c1ccc(Cl)cc1c(=O)n2CCCNCCO)OCO3
active: T-47D breast -67.1% | BT-549 breast -63.7% | MDA-MB-435 melanoma -85% | SW-620 colon -73.2% | MCF7 breast -73.1% | HCT-116 colon -74.2% | HCC-2998 colon -89% | KM12 colon -78.4%

CC1CN(CC(O)c2ccc(Br)cc2)CCO1 (stereo unspecified)
inactive: T-47D breast 107% | BT-549 breast 106% | MDA-MB-435 melanoma 121% | SW-620 colon 109% | MCF7 breast 105% | HCT-116 colon 108% | HCC-2998 colon 103% | KM12 colon 107%

N=C1c2nc3n(c2C(=O)c2nc4n(c21)CCCCC4)CCCCC3
inactive: T-47D breast 116% | BT-549 breast 110% | MDA-MB-435 melanoma 111% | SW-620 colon 105% | MCF7 breast 94.5% | HCT-116 colon 107% | HCC-2998 colon 112% | KM12 colon 106%

CCCCN=C(N)c1ccc(OCCSCCOc2ccc(C(N)=NCCCC)cc2)cc1
inactive: T-47D breast 26.3% | MDA-MB-435 melanoma 35.5% | SW-620 colon 57.5% | MCF7 breast 29.1% | HCT-116 colon 41.5% | HCC-2998 colon 59% | KM12 colon 27%
active: BT-549 breast -3.76%

O=C1Nc2ccc(Cl)cc2/C1=C/c1cccs1
inactive: T-47D breast 16.9% | BT-549 breast 95.4% | MDA-MB-435 melanoma 105% | SW-620 colon 103% | MCF7 breast 44.6% | HCT-116 colon 99.2% | HCC-2998 colon 77.6% | KM12 colon 86.8%

O=[N+]([O-])c1ccc(N=Nc2c(Cl)cc(O)cc2Cl)cc1
active: T-47D breast 4.24% | BT-549 breast -33.6% | MDA-MB-435 melanoma -24.4% | SW-620 colon -10% | MCF7 breast 1.11% | HCT-116 colon -57.2% | HCC-2998 colon 5.82% | KM12 colon -39.8%

COc1ccc(CNC(=O)c2c(C)n([O-])c3cc(F)c(F)cc3[n+]2=O)cc1
inactive: T-47D breast 67.8% | BT-549 breast 80.3% | MDA-MB-435 melanoma 106% | SW-620 colon 71.1% | MCF7 breast 55.9% | HCT-116 colon 97.8% | KM12 colon 96.1%
active: HCC-2998 colon -73.5%

CCCCN1c2nc3ccccc3cc2Sc2cc3ccccc3nc21
active: MCF7 breast 7.26%
inactive: T-47D breast 13.7% | BT-549 breast 97.1% | MDA-MB-435 melanoma 151% | SW-620 colon 94.4% | HCT-116 colon 95.1% | HCC-2998 colon 86.5% | KM12 colon 68.3%

CC[C@@H](C)/C=C(C)/C=C/C(=O)c1c(O)c(-c2ccc(O)cc2)cn(OC2CC(=O)CCC(C)OC(=O)CC2O)c1=O (stereo partly specified)
inactive: T-47D breast 25.8% | BT-549 breast 14.6% | MDA-MB-435 melanoma 12.4% | SW-620 colon 22.9% | MCF7 breast 21.7% | HCT-116 colon 18.5% | KM12 colon 19.8%
active: HCC-2998 colon 8.22%

NC(=O)NC1(C(=O)O)CCCC1
inactive: T-47D breast 93.6% | BT-549 breast 111% | MDA-MB-435 melanoma 107% | SW-620 colon 109% | MCF7 breast 98.9% | HCT-116 colon 115% | HCC-2998 colon 108% | KM12 colon 107%

O=C(Nc1ccccc1)P(=O)(O)c1ccccc1
inactive: T-47D breast 113% | BT-549 breast 110% | MDA-MB-435 melanoma 111% | SW-620 colon 101% | MCF7 breast 96.8% | HCT-116 colon 98.1% | HCC-2998 colon 97.3% | KM12 colon 99.8%

COc1cc(/C=C2\SC(N3CCCCC3)=NC2=O)ccc1OCCCCCCOc1ccc(/C=C2\SC(N3CCCCC3)=NC2=O)cc1OC
inactive: T-47D breast 21.9% | MCF7 breast 16.6%
active: BT-549 breast -36.6% | MDA-MB-435 melanoma -48% | SW-620 colon -24.7% | HCT-116 colon -64.3% | HCC-2998 colon -76.5% | KM12 colon -72.1%

CCOC(=O)c1sc(NC(=O)COc2cccc(/C=C3\Cc4ccc(Cl)cc4C3=O)c2)nc1C
inactive: T-47D breast 98.8% | BT-549 breast 115% | MDA-MB-435 melanoma 103% | SW-620 colon 94.6% | MCF7 breast 54.3% | HCT-116 colon 12.3% | KM12 colon 103%
active: HCC-2998 colon -19.5%

CCCCCCC(CC#N)(CCC)CCCC (stereo unspecified)
inactive: T-47D breast 112% | BT-549 breast 120% | MDA-MB-435 melanoma 103% | SW-620 colon 107% | MCF7 breast 96.1% | HCT-116 colon 104% | HCC-2998 colon 110% | KM12 colon 111%

C#C[C@]1(O)CCC2C3CCc4cc(O)ccc4C3CC[C@@]21C (stereo partly specified)
active: MDA-MB-435 melanoma -5.44%
inactive: T-47D breast 50.3% | BT-549 breast 36.8% | SW-620 colon 21.2% | MCF7 breast 34.1% | HCT-116 colon 19% | HCC-2998 colon 61% | KM12 colon 21.9%

COc1cccc(/C=C2\Cc3ccccc3C2=O)c1
inactive: T-47D breast 100% | BT-549 breast 103% | MDA-MB-435 melanoma 96.7% | SW-620 colon 104% | MCF7 breast 58.8% | HCT-116 colon 96.3% | HCC-2998 colon 105% | KM12 colon 95.2%

O=C(O)C1C(c2ccccc2)c2ccccc2C(O)C1CO (stereo unspecified)
inactive: T-47D breast 115% | BT-549 breast 103% | MDA-MB-435 melanoma 116% | SW-620 colon 106% | MCF7 breast 97% | HCT-116 colon 101% | HCC-2998 colon 106% | KM12 colon 117%

CCc1nn2c(-c3ccc(Cl)cc3C)c(-c3cc(OC)c(OC)c(OC)c3)nc2s1
inactive: T-47D breast 58.8% | BT-549 breast 101% | MDA-MB-435 melanoma 81.3% | SW-620 colon 82.5% | MCF7 breast 50.7% | HCT-116 colon 60.5% | HCC-2998 colon 86.3% | KM12 colon 89%

Cn1cc(NC(=O)Nc2cc(C(=O)O)n(C)c2)cc1C(=O)O
inactive: T-47D breast 107% | BT-549 breast 125% | MDA-MB-435 melanoma 115% | SW-620 colon 96.3% | MCF7 breast 116% | HCT-116 colon 102% | HCC-2998 colon 107% | KM12 colon 98.6%

O=C1C(=O)c2c(nc3ccc(Cl)cn23)-c2ccccc21
active: T-47D breast -55.8% | BT-549 breast -99.4% | MDA-MB-435 melanoma -89.5% | SW-620 colon -100% | MCF7 breast -88% | HCT-116 colon -95.3% | HCC-2998 colon -95.8% | KM12 colon -68.7%

N#Cc1ccccc1C#Cc1ccccc1C#Cc1ccc(OCCCCCCOc2ccc(C#Cc3ccccc3C#Cc3ccccc3C#N)cc2)cc1
inactive: T-47D breast 93.4% | BT-549 breast 112% | MDA-MB-435 melanoma 107% | SW-620 colon 96.6% | MCF7 breast 78.6% | HCT-116 colon 91.8% | HCC-2998 colon 107% | KM12 colon 105%

NS(=O)(=O)c1ccc(-n2nc(-c3ccc(Br)cc3)ccc2=O)cc1
active: MDA-MB-435 melanoma 0.0656% [100 µM]
inactive: T-47D breast 77% [100 µM] | BT-549 breast 38.6% [100 µM] | SW-620 colon 63% [100 µM] | MCF7 breast 74.8% [100 µM] | HCT-116 colon 34.8% [100 µM] | HCC-2998 colon 91.9% [100 µM] | KM12 colon 49.6% [100 µM]

Cc1ccc(-c2csc(N)n2)cc1
inactive: T-47D breast 92.9% | BT-549 breast 93% | MDA-MB-435 melanoma 106% | SW-620 colon 105% | MCF7 breast 106% | HCT-116 colon 99.9% | HCC-2998 colon 98.7% | KM12 colon 106%

CCN(CC)c1ccc(C(=C2C=CC(=[N+](CC)Cc3cccc(S(=O)(=O)O)c3)C=C2)c2ccc(N(CC)Cc3cccc(S(=O)(=O)O)c3)cc2)cc1
inactive: BT-549 breast 46.6% | MDA-MB-435 melanoma 41.5% | SW-620 colon 22.9% | MCF7 breast 52.1% | HCC-2998 colon 21%
active: T-47D breast 8.92% | HCT-116 colon 3.12% | KM12 colon 3.78%

CC(=O)N1N=C(c2ccc(Cl)cc2)CC1c1c(C)nn(-c2ccccc2)c1N(C)Cc1ccccc1 (stereo unspecified)
inactive: T-47D breast 59.6% | BT-549 breast 88.5% | MDA-MB-435 melanoma 87% | SW-620 colon 80.6% | MCF7 breast 72.2% | HCT-116 colon 53.1% | HCC-2998 colon 88.2% | KM12 colon 74.8%

COc1ccc(C2=NN(C(C)=O)C(c3cccc(Nc4ccnc5cc(Cl)ccc45)c3)C2)cc1 (stereo unspecified)
inactive: T-47D breast 37.5% | BT-549 breast 50.4% | MDA-MB-435 melanoma 41.4% | SW-620 colon 74.4% | MCF7 breast 37.4% | HCT-116 colon 44.3% | HCC-2998 colon 83.1% | KM12 colon 54.1%

CSc1nc(N)c2c(n1)N(C)C=NS2(=O)=O
inactive: T-47D breast 97.2% | BT-549 breast 100% | MDA-MB-435 melanoma 111% | SW-620 colon 102% | MCF7 breast 102% | HCT-116 colon 102% | HCC-2998 colon 107% | KM12 colon 117%

CCCCCCCCCCN1CCC(N2CCCCC2)CC1
active: T-47D breast -55.9% | MDA-MB-435 melanoma -25% | SW-620 colon -56.9% | MCF7 breast -60.8% | HCT-116 colon -65.2% | KM12 colon -6.35%
inactive: BT-549 breast 37.5% | HCC-2998 colon 14.8%

CCC(=O)Nc1cc2c(cc1Cl)-c1ccccc1C2
inactive: T-47D breast 85.2% | BT-549 breast 86.1% | MDA-MB-435 melanoma 113% | SW-620 colon 101% | MCF7 breast 95.2% | HCT-116 colon 99.2% | HCC-2998 colon 87% | KM12 colon 95.2%

C=C1CC[C@@H]2[C@](C)(COC(C)=O)[C@H](OC(C)=O)CC[C@@]2(C)[C@@H]1CC(NCc1ccccc1)C1=CCOC1=O (stereo partly specified)
inactive: T-47D breast 14.2% | BT-549 breast 28.1% | MDA-MB-435 melanoma 27.9% | SW-620 colon 47.3% | MCF7 breast 29.8% | HCT-116 colon 42.3% | HCC-2998 colon 93.7% | KM12 colon 39.1%

CC(C)Sc1nc(-c2ccc(Br)cc2)c(C#N)c(N2CCCCC2)n1
inactive: T-47D breast 94.3% | BT-549 breast 109% | MDA-MB-435 melanoma 95.7% | SW-620 colon 102% | MCF7 breast 93.1% | HCT-116 colon 100% | HCC-2998 colon 121% | KM12 colon 95.9%

CC(C)=CCNc1ncnc2c1ncn2C1OC(COP(=O)(O)O)C(O)C1O (stereo unspecified)
inactive: MDA-MB-435 melanoma 56.7% | SW-620 colon 37.6% | MCF7 breast 16.5% | HCT-116 colon 19.2% | HCC-2998 colon 69.6% | KM12 colon 69.6%
active: T-47D breast 3.18% | BT-549 breast 2.41%
